As usually defined, the cell viability is a read-out of living cells in per cent, often relative to untreated cells.

Structures are written as SMILES. Where a name gives a salt, the structure may show the parent alone.

This assay concerns MARIMO. The experiment in a line: cell viability relative to vehicle control; higher = less cytotoxic. To be noted: 10 µM; SRSF2 genotype: SRSF2 wt/wt. A digest of the protocol:
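CRISPR-edited mutant clones and isogenic wild-type clones from four leukaemia lines were screened against Selleck bioactive, kinase and epigenetic probe libraries, with identity-inconsistent compounds excluded. Each compound was acoustically dispensed at a single 10 µM dose into 384-well plates holding 2000 cells in 50 µL medium per well. After 48 h the supernatant was removed and CellTiter-Glo luminescence was read. Viability was expressed as percent of the on-plate vehicle control and analysed in Genedata Screener.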
In the case of `COc1ccc2c(c1)c(CC(=O)OCC(=O)O)c(C)n2C(=O)c1ccc(Cl)cc1` [Acemetacin (Emflex)], the cell viability was 94.9%.
With `CC(c1cc2ccccc2s1)N(O)C(N)=O` (centres undefined) [Zileuton], the cell viability is 99.2%.
With `COc1ccc(C(=O)CC(=O)c2ccc(C(C)(C)C)cc2)cc1` [Avobenzone (Parsol 1789)], the cell viability was 92.6%.
The value for `CNC(=O)[C@H](Cc1ccccc1)NC(=O)[C@H](CC(C)C)[C@H](CSc1cccs1)C(=O)NO` [Batimastat (BB-94)] was 96.8%; that for `Nc1ncnc2c1c(-c1cccc(OCc3ccccc3)c1)cn2C1CC(CN2CCCC2)C1` (centres undefined) was 40.6%; that for `C=C1C[C@@]23CC[C@H]4[C@@](C)(CCC[C@@]4(C)C(=O)O)[C@@H]2CC[C@@H]1C3` [Kaurenoic acid] was 101%.
As for `CC(C)[C@H](NC(=O)[C@H](CC(=O)O)NC(=O)[C@H](CCCCN)NC(=O)[C@@H](N)CCCN=C(N)N)C(=O)N[C@@H](Cc1ccc(O)cc1)C(=O)O` [Thymopentin], the figure is 94.6%; as for `C=CC(=O)Nc1cccc(Nc2nc(Nc3ccc(NC4CN(CCF)C4)cc3OC)ncc2C(F)(F)F)c1`, 19.6%; as for `CC1(C)O[C@@H]2[C@@H](CO[C@@]3(COS(N)(=O)=O)OC(C)(C)O[C@@H]23)O1` [Topiramate], 106%.
The value for `O=S(=O)(NCCSSCCNS(=O)(=O)c1cc(Cl)ccc1Cl)c1cc(Cl)ccc1Cl` was 72.4%; that for `COC(=O)CCC(C)C1CCC2C3C(O)CC4CC(O)CCC4(C)C3CC(O)C12C` (centres undefined) [Methyl Cholate] was 112%.
With `COc1ccc(C2=NC(c3ccc(Cl)cc3)C(c3ccc(Cl)cc3)N2C(=O)N2CCNC(=O)C2)c(OC(C)C)c1` (centres undefined) [Nutlin-3b], the cell viability came out at 97.1%.
The value for `Clc1ncnc2nc[nH]c12` [6-Chloropurine] was 87%.
The value for `CCC1=C[C@@H]2CN(C1)Cc1c([nH]c3ccccc13)[C@@](C(=O)OC)(c1cc3c(cc1OC)N(C)[C@H]1[C@@](O)(C(=O)OC)[C@H](OC(C)=O)[C@]4(CC)C=CCN5CC[C@]31[C@@H]54)C2` [Vinorelbine Tartrate] was 7.57%; that for `Cc1nccn1CC1CCc2c(c3ccccc3n2C)C1=O` (centres undefined) [Ondansetron hydrochloride (Zofran)] was 95.6%.
`CC(C)=CCCC(C)(O)C1CCC2(C)C1C(O)CC1C3(C)CCC(O)C(C)(C)C3CCC12C` [(20S)-Protopanaxadiol]: the cell viability turned out to be 109%.
As for `C[C@@H]1O[C@@H](O[C@@H]2[C@@H](O)[C@H](OCCc3ccc(O)c(O)c3)O[C@H](CO)[C@H]2OC(=O)/C=C/c2ccc(O)c(O)c2)[C@H](O)[C@H](O)[C@H]1O` [Verbascoside], the cell viability was 92.3%.
As for `C=C1C[C@@]23CC[C@H]4[C@@](C)(CCC[C@@]4(C)C(=O)O)[C@@H]2CC[C@]1(O[C@@H]1O[C@@H](CO)[C@@H](O)[C@H](O)[C@@H]1O[C@@H]1O[C@@H](CO)[C@@H](O)[C@H](O)[C@@H]1O)C3` [Steviolbioside], the figure is 99.5%; as for `CNc1ccc([N+](=O)[O-])c(Nc2ccc3[nH]ncc3c2)n1`, 60%; as for `CN(C)/N=N/c1[nH]cnc1C(N)=O` [Dacarbazine (DTIC-Dome)], 107%.
As for `Cc1ccc(CN(CC(O)COc2cccc3[nH]ccc23)C(C)(C)C)cc1` (centres undefined), the cell viability stood at 76.8%.
Take `CN1CCN(C2=Nc3cc(Cl)ccc3Nc3ccccc32)CC1` [Clozapine (Clozaril)]: the cell viability turned out to be 94.4%.
Consider `C[C@]1(O)C[C@@H](O)[C@@H]2C=CO[C@@H](O[C@@H]3O[C@H](CO)[C@@H](O)[C@H](O)[C@H]3O)[C@@H]21` [Leonuride], for which the cell viability amounted to 94.9%.
As for `CCCCCCCCCC(C)O` (centres undefined) [2-Undecanol], the figure is 102%; as for `CC(C)(C)n1nc(-c2ccc(Cl)cc2)c2c(N)ncnc21`, 104%.
The value for `Cc1cc(O)c(-c2ccc([C@@H](C)CN(C)C)cc2)c2c1[nH]c(=O)c1sccc12` was 1.17%.
As for `CC1(C)CC[C@]2(C(=O)O)CC[C@]3(C)C(=CC[C@@H]4[C@@]5(C)CC[C@H](O)C(C)(C)[C@@H]5CC[C@]43C)[C@@H]2C1` [Oleanolic Acid (Caryophyllin)], the figure is 82.8%; as for `C[C@@H]1CC[C@@]2(OC1)O[C@H]1C[C@H]3[C@@H]4CC=C5C[C@@H](O[C@@H]6O[C@H](CO)[C@@H](O)[C@H](O)[C@H]6O)CC[C@]5(C)[C@H]4CC[C@]3(C)[C@H]1[C@@H]2C` [Trillin], 78.7%; as for `CCCCCCOC(=O)c1cc(=O)c(O)c2c(O)c(O)c(OC)cc2c1`, 45.2%.

The record behind these values is the supplement of paper PMC10981050.
